According to PubChem BioAssay AID540321 (Johns Hopkins Ion Channel Center, 2011):
Active and inactive are the calls of the source.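 Rule for the calls: active = Inhibition of the Kir2.1 potassium channel over 30% at some tested dose, plus a fitted dose response curve; inactive = no Kir2.1 inhibition at any dose, or no curve fitted.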

What follows are compounds tested against Inward rectifier potassium channel 2 (Mus musculus) (UniProt P35561) (assay: off-target blockade of inward rectifier Kir2.1 – cell-based, FluxOR thallium flux, CRC round 2, selectivity assay for KCNK9 inhibitor project, SAR follow-up (AID 540321)). Conditions: Kir2.1-expressing cells; series mostly up to 30 µM; fluorescence ratio, lower = inhibition: at the top concentration.
Chain of Inward rectifier potassium channel 2 (Mus musculus) (P35561 whole entry, looked up): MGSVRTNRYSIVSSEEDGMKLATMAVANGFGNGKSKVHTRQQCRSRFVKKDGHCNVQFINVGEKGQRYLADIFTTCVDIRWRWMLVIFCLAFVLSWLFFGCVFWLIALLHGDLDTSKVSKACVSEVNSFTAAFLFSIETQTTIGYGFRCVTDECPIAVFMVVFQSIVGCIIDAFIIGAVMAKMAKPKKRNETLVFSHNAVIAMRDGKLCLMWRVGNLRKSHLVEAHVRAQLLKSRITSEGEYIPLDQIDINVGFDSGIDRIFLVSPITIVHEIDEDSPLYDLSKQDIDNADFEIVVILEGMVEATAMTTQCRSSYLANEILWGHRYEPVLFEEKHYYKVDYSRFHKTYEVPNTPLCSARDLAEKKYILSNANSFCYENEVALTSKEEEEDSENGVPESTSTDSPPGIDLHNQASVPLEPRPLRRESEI

Fluorescence ratio, lower = inhibition, inactive:
Cc1cccc(C(=O)Nc2cccc(NC(=O)C3CCCCC3)c2)c1 1.5
O=C(Nc1cccc(NC(=O)c2ccsc2)c1)c1ccccc1 1.81
CCOc1ccccc1NC(=O)c1cccc(NC(=O)C2CCOC2)c1 (stereo not given) 1.92
CCOc1ccccc1NC(=O)c1cccc(NC(=O)c2cccc(Cl)c2)c1 1.84
O=C(Nc1cccc(NC(=O)c2ccc(Cl)cc2)c1)c1ccccc1 1.31
O=C(Nc1cccc(NC(=O)c2ccncc2)c1)c1ccccc1 1.54
COc1ccc(C(=O)Nc2cccc(NC(=O)c3ccccc3)c2)cc1 1.37
O=C(Nc1cccc(NC(=O)c2ccccc2C(F)(F)F)c1)c1ccccc1 1.48
Cc1cccc(C(=O)Nc2cccc(NC(=O)c3ccncc3)c2)c1 1.68
CCOc1ccccc1NC(=O)c1cccc(NC(=O)c2cccc(C)c2)c1 1.76
COc1ccccc1NC(=O)c1cccc(NC(=O)CC2CCCC2)c1 1.81
CCOc1ccccc1C(=O)Nc1cccc(NC(=O)c2ccccc2OC)c1 1.66
CCOc1ccccc1NC(=O)c1cccc(NC(=O)CC2CCCC2)c1 1.67
COc1ccccc1NC(=O)c1cccc(NC(=O)c2ccccc2C(F)(F)F)c1 1.94
O=C(Nc1cccc(NC(=O)C2CCCCC2)c1)c1ccccc1 1.75
COc1ccccc1C(=O)Nc1cccc(NC(=O)c2ccccc2C)c1 1.71
CCOc1ccccc1NC(=O)c1cccc(NC(=O)C(C)(C)C)c1 1.83
Cc1cccc(C(=O)Nc2cccc(NC(=O)c3ccc(Cl)cc3)c2)c1 1.77
O=C(Nc1cccc(NC(=O)c2cccnc2)c1)c1ccccc1 1.57
COc1ccccc1NC(=O)c1cccc(NC(=O)C2CCCCC2)c1 1.61
CCOc1ccccc1NC(=O)c1cccc(NC(=O)c2ccc(C)cc2)c1 1.86
Cc1cccc(C(=O)Nc2cccc(NC(=O)c3ccccc3C(F)(F)F)c2)c1 1.51
CCOc1ccccc1C(=O)Nc1cccc(NC(=O)c2ccccc2C(F)(F)F)c1 1.97
CCOc1ccccc1NC(=O)c1cccc(NC(=O)c2ccccc2OC(F)(F)F)c1 1.71
Cc1ccccc1C(=O)Nc1cccc(NC(=O)c2ccccc2)c1 1.71
O=C(Nc1cccc(NC(=O)c2cccc(Cl)c2)c1)c1ccccc1 1.25
Cc1ccccc1-c1n[nH]c(=S)n1C(C)C1CC2CCC1C2 (stereo not given) 1.58
Cc1cccc(C(=O)Nc2cccc(NC(=O)c3cccc(Cl)c3)c2)c1 1.62
CC(C1CC2CCC1C2)n1c(-c2ccc(Cl)cc2)n[nH]c1=S (stereo not given) 1.69
Cc1cccc(C(=O)Nc2cccc(NC(=O)c3ccccc3OC(F)(F)F)c2)c1 1.76
CC(C1CC2CCC1C2)n1c(-c2ccco2)n[nH]c1=S (stereo not given) 1.39
COc1ccccc1C(=O)Nc1cccc(NC(=O)c2cccc(C)c2)c1 1.71
O=C(Nc1cccc(NC(=O)c2cccc(C(F)(F)F)c2)c1)c1ccccc1 1.41
Cc1cccc(C(=O)Nc2cccc(NC(=O)c3ccco3)c2)c1 1.75
Cc1cccc(C(=O)Nc2cccc(NC(=O)c3cccs3)c2)c1 1.54
